Laboratory results as given in PubChem BioAssay (NCATS).
Results filed as inconclusive are left out. Where a call stands in place of a potency, no number is given. Active and inactive are the calls of the source. Calls come from the whole dose curve; as a rule, active = well fitted inhibition curve with a large enough effect; inconclusive = small, poorly fitted or top-dose-only effect; inactive = no such curve, though single readings can be large or run the other way.

target: Retinaldehyde dehydrogenase 3 (Homo sapiens) (UniProt P47895); assay: qHTS for Inhibitors of the Aldehyde Dehydrogenase Family (ALDH1A3) Primary screen (AID 2061315); settings: ALDH inhibition qHTS; series mostly up to 56 µM

Row | SMILES | Potency
1 | CC1OC(OC2C(O)C(OC3CCC4(C)C(CCC5(C)C4CC=C4C6CC(C)(COC7OC(CO)C(O)C(O)C7O)CC(O)C6(C)CCC45C)C3(C)C)OC(C(=O)O)C2O)C(O)C(O)C1OC1OCC(O)C(O)C1O (stereo not drawn) | inactive
2 | COc1ccc(F)cc1-c1cc(NC(=O)[C@@H]2CCCNC2)ncc1Cl | inactive
3 | CCS(=O)(=O)N1CC(CC#N)(n2cc(-c3ncnc4[nH]ccc34)cn2)C1 | inactive
4 | CC1CCCC[C@H]2C(=O)C=C[C@H](O)[C@@H]2CC(=O)O1 (stereo partly drawn) | inactive
5 | O=C(/C=C/c1ccc(O)cc1)OCC1=CC2OC(=O)C3=CO[C@@H](O[C@@H]4O[C@H](CO)[C@@H](O)[C@H](O)[C@H]4O)[C@H]1[C@@H]32 (stereo partly drawn) | inactive
6 | C/C(=C/CO)CC[C@@H]1[C@@](C)(O)CCC2C(C)(C)CCC[C@]21C (stereo partly drawn) | inactive
7 | C[C@@H](c1nc(-c2ccc(C#N)cc2)cs1)[C@](O)(Cn1cncn1)c1cc(F)ccc1F | inactive
8 | COC1C(=O)CCC2(CO2)C1(O)C1(C)OC1CC=C(C)C (stereo not drawn) | inactive
9 | CC(=O)OC1C(OC(=O)c2ccccc2)C2C(C)(C)CC(=O)CC2(C)C23CCC(C)(C2)C(O)CC13 (stereo not drawn) | inactive
10 | CN(CC1COCCO1)S(=O)(=O)Nc1ccc2ccc3ncc(-c4cnn(C)c4)cc3c(=O)c2c1 (stereo not drawn) | inactive
11 | CC1=C2CC3OC3(C)CCC3OC3(C)CC2OC1=O (stereo not drawn) | inactive
12 | CC1=C(C(=O)O)/C(=C/CO[C@@H]2O[C@H](COC(=O)/C=C/c3ccc(O)cc3)[C@@H](O)[C@H](O)[C@H]2O)C(O)C1 (stereo partly drawn) | inactive
13 | C=C(C)C1CCC2(C(=O)OC3OC(COC4OC(CO)C(O)C(O)C4O)C(OC4OC(C)C(O)C(O)C4O)C(O)C3O)CCC3(C(=O)O)C(CCC4C5(C)CCC(=O)C(C)(C)C5CCC43C)C12 (stereo not drawn) | inactive
14 | O=C(OCC12OC1C=CC(OC(=O)c1ccccc1)C2O)c1ccccc1 (stereo not drawn) | inactive
15 | C[C@@H]1O[C@@H](OC[C@H]2O[C@@H](OCc3ccccc3)[C@H](O)[C@@H](O)[C@@H]2O)[C@H](O)[C@H](O)[C@H]1O | inactive
16 | CC1=CC(=O)CC(C)(CO)C1(O)/C=C/C(C)O[C@@H]1O[C@H](CO)[C@@H](O)[C@H](O)[C@H]1O (stereo partly drawn) | inactive
17 | COC(=O)/C=C/c1ccc(O[C@@H]2O[C@H](CO)[C@@H](O)[C@H](O)[C@H]2O)cc1 | inactive

Row | SMILES | Potency
18 | CC(=O)C=C=C1C(C)(C)CC(O)CC1(C)O[C@@H]1O[C@H](CO[C@H]2OC[C@](O)(CO)[C@H]2O)[C@@H](O)[C@H](O)[C@H]1O (stereo partly drawn) | inactive
19 | CC1(C)CCC2(C(=O)OC3OC(COC4OC(CO)C(O)C(O)C4O)C(O)C(O)C3O)CCC3(C)C(=CCC4C5(C)CCC(OC6OCC(O)C(O)C6O)C(C)(C)C5CCC43C)C2C1O (stereo not drawn) | inactive
20 | COC(=O)c1ccccc1O[C@@H]1O[C@H](CO[C@@H]2OC[C@@H](O)[C@H](O)[C@H]2O)[C@@H](O)[C@H](O)[C@H]1O | inactive
21 | COC(=O)C1(Cc2ccc(O)cc2)OC(=O)C(OC)=C1c1ccc(O)cc1 (stereo not drawn) | inactive
22 | Nc1ncnc2c1nc(Cl)n2C1OC2COP(=O)(O)OC2C1O (stereo not drawn) | inactive
23 | Cc1ccccc1-n1c([C@H](C)Nc2nc(N)nc3nc[nH]c23)nc2cccc(C)c2c1=O | inactive
24 | CCC(CC)C(=O)Nc1sc2c(c1C#N)CCC(C(C)(C)CC)C2 (stereo not drawn) | inactive
25 | COc1ccc(/C=C/C(=O)O[C@H]2[C@@H]3C=CO[C@@H](O[C@@H]4O[C@H](CO)[C@@H](O)[C@H](O)[C@H]4O)[C@@H]3[C@@]3(CO)O[C@@H]23)cc1O | inactive
26 | CC12CC(c3ccoc3)OC(=O)C1CCC1(C)C2CCC(O)C1(C)O (stereo not drawn) | inactive
27 | NC(=O)c1cnc(NCCc2ccc(O)c(Cl)c2)nc1NCc1ccccc1 | inactive
28 | O=C(/C=C/c1ccc(O)cc1)OC1[C@H](O)CC(O)(C(=O)O)C[C@H]1O (stereo partly drawn) | inactive
29 | O=C(O)CC(CCc1ccccc1)OC1OC(CO)C(O)C(O)C1O (stereo not drawn) | inactive
30 | CCC(C)C(=O)O[C@H]1CCC=C2C=C[C@H](C)[C@H](CC[C@@H](O)C[C@@H](O)CC(=O)O)[C@H]21 (stereo partly drawn) | inactive
31 | CCNC1(C(N)=O)CN(c2nc(C)nc3c(-c4ccc(Cl)cc4)c(-c4ccccc4Cl)nn23)C1 | inactive
32 | C=C(C)[C@H]1CC[C@]2(C(=O)O)CC[C@]3(C)C(CCC4[C@@]5(C)CCC(=O)C(C)(C)C5CC[C@]43C)C12 (stereo partly drawn) | inactive
33 | CC12CCC(C(OC3OC(COC4OCC(O)(CO)C4O)C(O)C(O)C3O)C1)C(C)(C)O2 (stereo not drawn) | inactive
